The source of these data is PubChem BioAssay (Tox21).

A short description of assay [1]: qHTS assay to identify small molecule antagonists of the estrogen related receptor signaling pathway with the pleiotropic PPARgamma coactivator (PGC) from Tox21 10K library - cell viability counter screen (AID 1224840; active = well fitted cell-killing curve with a large enough effect in the repeat runs, not every such curve was filed as active; note: nearly all actives have a fitted effect of over 40% in size). In short, it runs like this:
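PGC/ERR cells (2,000/well) plated 6 h, then compound-treated for 17.5 h at 37 C. Viability measured by CellTiter-Fluor fluorescence after 30 min at 37 C, multiplexed with the pathway assay.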

Assay [2] in a line: qHTS assay to identify small molecule antagonists of the estrogen related receptor signaling pathway with the pleiotropic PPARgamma coactivator (PGC) from Tox21 10K library (AID 1224841; call rule not given here; note: actives are mostly falling curves and most rising ones were filed inactive; nearly all actives have a fitted effect of over 50% in size). In short, it runs like this: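 PGC/ERR cell line, 2,000 cells/well, pre-incubated 6 hours at 37 C, then exposed to compounds for 18 hours at 37 C; luciferase read with One-Glo luminescence after 30 min at room temperature.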
In general terms: In qHTS, concentration-response curves come from the screen itself.

A short description of assay [3]: qHTS assay to identify small molecule agonists of the estrogen related receptor signaling pathway with the pleiotropic PPARgamma coactivator (PGC) from Tox21 10K library (AID 1224842). Note: nearly all actives have a fitted effect of over 15% in size. In short, it runs like this: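 PGC/ERR reporter cell line, 2,000 cells per well, incubated 6 h at 37 C before 23 nL compound in DMSO was added. After 18 h at 37 C, One-Glo luminescence read following 30 min at room temperature.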

Assay [4] concerns the target Thyrotropin receptor (Homo sapiens) (UniProt P16473). As to the kind of experiment: qHTS assay to identify small molecule agonists of the thyroid stimulating hormone receptor (TSHR) signaling pathway (AID 1224843; calls by dose curve; note: nearly all actives have a fitted effect of over 45% in size; note: potency is the fitted concentration of half-maximal effect). In short, it runs like this: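 Steps: seed 800 TSHR-HEK293 cells per well; add test compound and hold 30 min at ambient temperature; dispense cAMP-d2 then anti-cAMP cryptate; incubate 1 h at ambient; measure fluorescence intensity.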

Assay [5] in a line: qHTS assay to identify small molecule agonists of the hypoxia (HIF-1) signaling pathway - cell viability counter screen (AID 1224844; calls by dose curve; note: nearly all actives have a fitted effect of over 50% in size). In short, it runs like this:
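HRE-bla ME-180 cells, 2,000/well in 0.5% dialyzed FBS medium, treated 17 h at 37C with compounds. Viability read in the same wells as the bla reporter, by CellTiter-Glo luminescence after 30 min at room temperature.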

The nature of assay [6]: qHTS assay to identify small molecule agonists of H2AX (AID 1224845; active = well fitted activation curve with a large enough effect in the signal ratio in the repeat runs, not every such curve was filed as active; the % refers to the signal ratio). In short, it runs like this: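 Wild-type CHO-K1 cells, plated overnight, exposed 3hr at 37C to 15 concentrations (0.76% DMSO final). Lysed, then HTRF anti-pH2AX (S139) cryptate and anti-H2AX-d2 antibodies, 24 hr room temperature; 665/620 nm emission read.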
The nature of assay [7]: qHTS assay to identify small molecule agonists of the hypoxia (HIF-1) signaling pathway (AID 1224846; active = well fitted activation curve with a large enough effect in the signal ratio in the repeat runs, not every such curve was filed as active; the % refers to the signal ratio). In short, it runs like this:
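HRE-bla ME-180 beta-lactamase reporter cells in medium with 0.5% dialyzed FBS, pre-incubated 5 h then exposed to compounds 17 h at 37C, 5% CO2; reporter induction read with CCF4-AM FRET substrate.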

A short description of assay [8]: qHTS assay to identify small molecule agonists of H2AX - cell viability counter screen (AID 1224847; calls by dose curve; note: top concentration of the series differs between compounds; nearly all actives have a fitted effect of over 30% in size). Put shortly: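 CHO-K1 cells plated overnight at 37C, then exposed 3 h at 37C to compounds at 15 concentrations (0.76% DMSO final). Viability by CellTiter-Glo luminescence after 30 min at room temperature.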
Assay [9] in a line: qHTS assay to identify small molecule antagonists of the estrogen related receptor (ERR) signaling pathway from Tox21 library (AID 1224848). Note: nearly all actives have a fitted effect of over 50% in size. Put shortly:
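Luminescent reporter read-out (ONE-Glo) from NTP's ERR cell line after 18 h treatment at 37 C with DMSO-dissolved Tox21 compounds; cells pre-plated 6 h beforehand at 2,000 per well.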

Assay [10] in a line: qHTS assay to identify small molecule agonists of the estrogen related receptor (ERR) signaling pathway from Tox21 library (AID 1224849; calls by dose curve; note: nearly all actives have a fitted effect of over 15% in size). To be noted: ERR reporter cell line, ONE-Glo luciferase, 18 h; at 92.4 µM (top of the series) unless noted. In short, it runs like this:
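ERR reporter cells (NTP line) pre-incubated 6 hours at 37 C, then exposed to compounds for 18 hours at 37 C. ONE-Glo luciferase luminescence was read after 30 minutes at room temperature.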

Assay [11] is described as follows: qHTS RealTime-Glo MT Cell Viability Assay in HepG2 cells - 24 hour (AID 1224867). Note: nearly all actives have a fitted effect of over 50% in size. In short, it runs like this:
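HepG2 cells (600/well) were dispensed with RealTime-Glo reagents, incubated 5 h at 37 °C, then treated with compounds in DMSO for up to 40 h. Nonlytic NanoLuc luminescence reflecting viable cells was read at each stated time point.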

A short description of assay [12]: A CellTox Green Cytotoxicity Assay to monitor cytotoxicity in HEK293 cells - 0 hour (AID 1224869). Note: nearly all actives have a fitted effect of over 50% in size. Put shortly:
(§1)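 HEK293 cells, 600/well, were preincubated 5 hours and then exposed to compounds at 37 C for up to 40 hours. A cell-impermeant cyanine dye staining dead-cell DNA was read by fluorescence at 0, 8, 16, 24, 32 and 40 h time points.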

Assay [13] is described as follows: qHTS RealTime-Glo MT Cell Viability Assay in HepG2 cells - 40 hour (AID 1224870). Note: nearly all actives have a fitted effect of over 50% in size. Put shortly: (§2)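 HepG2 cells (600/well) mixed with RealTime-Glo MT reagent, settled 5 h at 37 C/5% CO2 before compound addition. Nonlytic NanoLuc luminescence from viable-cell prosubstrate reduction read repeatedly during 40 h treatment at 37 C.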
The nature of assay [14]: A CellTox Green Cytotoxicity Assay to monitor cytotoxicity in HEK293 cells - 40 hour (AID 1224871). Note: nearly all actives have a fitted effect of over 45% in size. Put shortly:
as §1

A short description of assay [15]: A CellTox Green Cytotoxicity Assay to monitor cytotoxicity in HEK293 cells - 24 hour (AID 1224875). Note: nearly all actives have a fitted effect of over 45% in size. Put shortly:
as §1

Assay [16] in a line: A CellTox Green Cytotoxicity Assay to monitor cytotoxicity in HepG2 cells - 16 hour (AID 1224876). Note: nearly all actives have a fitted effect of over 45% in size. In short, it runs like this:
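HepG2 cells, 600/well, preincubated 5 h with CellTox Green dye, then exposed to Tox21 compounds in DMSO at 37 C for up to 40 h. Dead-cell DNA fluorescence read at the indicated time point.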

The nature of assay [17]: qHTS RealTime-Glo MT Cell Viability Assay in HEK293 cells - 32 hour (AID 1224868). In short, it runs like this: (§3)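 HEK293 cells seeded with NanoLuc/prosubstrate reagent, rested 5 h at 37 C, then dosed and kept at 37 C up to 40 h. Nonlytic real-time luminescence from viable cells read at 0, 8, 16, 24, 32 and 40 h.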
Assay [18] in a line: qHTS RealTime-Glo MT Cell Viability Assay in HEK293 cells - 16 hour (AID 1224872). In short, it runs like this: as §3
A short description of assay [19]: qHTS RealTime-Glo MT Cell Viability Assay in HepG2 cells - 8 hour (AID 1224873). Note: nearly all actives have a fitted effect of over 55% in size. In short, it runs like this:
as §2

Assay [20] is described as follows: qHTS RealTime-Glo MT Cell Viability Assay in HEK293 cells - 40 hour (AID 1224874). Note: nearly all actives have a fitted effect of over 50% in size. The note with it: RealTime-Glo luminescence; max response: stronger effect = lower value. In short, it runs like this: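 600 cells/well were plated with the nonlytic NanoLuc/prosubstrate reagent, pre-incubated 5 h, then given 23 nL of compound in DMSO. Incubation at 37 C for 40 h, with luminescence from viable-cell-reduced substrate read repeatedly from 0 h.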

Values without a mark were called inactive. Inconclusive results are not listed. The source made the active and inactive calls. Unless noted, calls come from the whole dose curve; as a rule, active = well fitted curve in the direction sought with a large enough effect in the repeat runs; inconclusive = weak or mixed curves; inactive = no such curve, though single readings can be large; an effect the other way counts as inactive or inconclusive.
% is set by controls: 0 for no effect and ±100 for the full control effect.

Thyrotropin receptor (Homo sapiens), sequence (P16473 whole entry, looked up): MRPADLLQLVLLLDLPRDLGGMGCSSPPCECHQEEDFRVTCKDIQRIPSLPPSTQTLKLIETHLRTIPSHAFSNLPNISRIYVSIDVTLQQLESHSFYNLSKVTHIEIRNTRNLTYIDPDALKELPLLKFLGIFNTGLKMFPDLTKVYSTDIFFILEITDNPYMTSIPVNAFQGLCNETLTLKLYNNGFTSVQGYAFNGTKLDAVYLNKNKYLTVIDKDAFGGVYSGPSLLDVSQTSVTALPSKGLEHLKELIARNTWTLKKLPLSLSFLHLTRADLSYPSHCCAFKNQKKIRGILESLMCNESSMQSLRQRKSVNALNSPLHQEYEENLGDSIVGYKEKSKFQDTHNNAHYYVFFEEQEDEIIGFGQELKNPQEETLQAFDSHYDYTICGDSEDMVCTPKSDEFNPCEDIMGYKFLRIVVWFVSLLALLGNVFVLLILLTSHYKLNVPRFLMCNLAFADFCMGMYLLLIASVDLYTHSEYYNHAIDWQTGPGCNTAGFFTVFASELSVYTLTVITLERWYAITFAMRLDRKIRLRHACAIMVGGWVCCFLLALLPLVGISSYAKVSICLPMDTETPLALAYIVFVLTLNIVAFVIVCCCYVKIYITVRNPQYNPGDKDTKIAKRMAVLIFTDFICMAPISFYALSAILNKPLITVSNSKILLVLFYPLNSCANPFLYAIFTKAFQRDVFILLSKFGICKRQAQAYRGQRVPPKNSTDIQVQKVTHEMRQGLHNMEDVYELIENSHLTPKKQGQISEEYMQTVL

Take `C=C1CC[C@H]2O[C@]2(C)CC[C@@H]2[C@@H]1CC2(C)C`: the Potency result in assay [1], in [2], in assay [3], in assay [4], in assay [5] and in assay [6] was “inactive” each time. Moreover, the Potency result in assay [7], in assay [8], in assay [9], in [11], in assay [12] and in assay [13] was “inactive” in each case. In addition, the Potency entry in [14], in assay [15] and in assay [16] was “inactive” each time. In addition, the activity change, positive = activation in assay [10] was 2.38%.
Take `Clc1ccc2c(Cl)ccnc2c1`: the Potency entry in assay [1], in assay [2], in assay [3], in assay [4], in assay [5] and in [6] was “inactive” each time. The Potency result in assay [7], in assay [8], in [9], in assay [11], in assay [17] and in [12] was “inactive” throughout. Also, the Potency result in [13], in [18], in [19], in assay [15] and in assay [16] was “inactive” each time. Moreover, the activity change, positive = activation in [10] is 1.29%. In addition, in assay [20], the max response is -6.98%.
For `C/C=C/C(=O)C1=C(C)C=CCC1(C)C`, the Potency entry in assay [1], in assay [2], in assay [3], in assay [4], in [5] and in assay [6] was “inactive” throughout. In addition, the Potency entry in [7], in assay [8], in [9], in assay [11], in assay [17] and in assay [12] was “inactive” each time. The Potency result in assay [13], in assay [14], in [18], in [19], in [15] and in assay [16] was “inactive” each time. Moreover, the max response in assay [20] is 1.31%.
Consider `COc1cc(OC)nc(NC(=O)NS(=O)(=O)Nc2ccccc2C(=O)N(C)C)n1`, for which the Potency entry in assay [1], in assay [2], in [3], in assay [4], in [5] and in assay [6] was “inactive” each time. Moreover, the Potency result in [7], in assay [8], in [9], in assay [11], in assay [17] and in [12] was “inactive” each time. The Potency entry in assay [13], in [18], in [19], in assay [15] and in assay [16] was “inactive” each time. Further, the activity change, positive = activation in assay [10] was -7.75%. In assay [20], the max response was 6.33%.
As to `c1ccc2occc2c1`, the Potency entry in [1], in [2], in [3], in assay [5], in assay [6] and in assay [7] was “inactive” throughout. Moreover, the Potency result in [8], in [9], in [11], in assay [17], in [12] and in assay [13] was “inactive” throughout. The Potency entry in assay [14], in assay [18], in assay [19], in [15] and in [16] was “inactive” throughout. Besides, in assay [4], the Potency is 13.7 µM (active). Further, the activity change, positive = activation in [10] was 3.98%. Besides, the max response in assay [20] is 2.38%.
Regarding `SC1CCCCC1`, the Potency result in [1], in [2], in assay [3], in assay [4], in assay [5] and in assay [6] was “inactive” each time. The Potency entry in [7], in assay [8], in assay [9], in assay [11], in [17] and in assay [12] was “inactive” each time. In addition, the Potency entry in assay [13], in assay [18], in assay [15] and in assay [16] was “inactive” throughout. Moreover, in [20], the max response was 6.15%.
